Assay results: ChEMBL document CHEMBL4513135, “CO-ADD screening of IQOG CSIS (Spain) compounds”
Results with a measured potency or affinity are listed apart.

tested on: Klebsiella pneumoniae; details: Concentration 32 ug.mL-1; ASSAY_TEST Inhibition of Bacterial Growth; detection method Absorption (OD600); MEDIA CAMHB; plate type 384well; NBS; CORNING #3640; time 18 hr

Compound	Inhibition [%]
Cl.Cl.Cn1c(CNc2ccccc2)cc2cc(OCCCC3CCN(Cc4ccccc4)CC3)ccc21	5.5
O=C(O)n1ccc2ccccc21	4.22
Cc1ccc(/C=C(\C#N)C(=O)c2ccccc2)cc1	11.17
O=C(N/N=C/c1cccc(Cl)c1)c1cc2ccccc2[nH]1	-14.42
C#CCNc1nc(N)c(C#N)cc1C#N	1.8
O=C(N/N=C/c1c[nH]c2ccccc12)c1ccc(Cl)cc1	14.79
COc1cc(C2C(C#N)=C(N)Oc3c2ccc2ccccc32)ccc1O (configuration not stated)	-1.93
N#Cc1cc(C#N)c(NCCC2CCN(Cc3ccccc3)CC2)nc1N	15.31
C#CCNc1nc(NC2CCN(Cc3ccccc3)CC2)c(C#N)c(-c2ccccc2)c1C#N	-8.37
Cn1c(C(=O)O)cc2ccccc21	18.05
O=C1C=C(Nc2ccccc2)C(=O)N1c1ccccc1	6.46
O=Cc1c(-c2ccc(Br)cc2)nc2ccccn12	19.86
CC(=O)Oc1ccc(C=C2N=C(C)OC2=O)cc1	7.96
Cl.N#Cc1c(Cl)nc(N)nc1NCCO	6.6
Cc1nc2c3cnn(-c4ccccc4)c3ncn2n1	15.65
CCOC(=O)C1=C(C)NC(N)=C(C#N)C1c1ccc([N+](=O)[O-])cc1 (configuration not stated)	14.21
C=C1CN(C)c2c(C#N)cc(C#N)c(=S)n21	3.88
C#CCN(C)c1nc(Cl)c(C#N)c(-c2ccccc2)c1C#N	7.31
CSC1=NC2(CC2c2ccccc2)C(=O)N1 (configuration not stated)	20.57
C#CCN(C)Cc1cc2cc(OCc3ccccc3)ccc2n1C.O=C(O)C(=O)O	16.32
O=C1NC(=S)N/C1=C\c1ccccc1	18.56
O=C(COc1ccc2ccccc2c1)N/N=C/c1c[nH]c2ccccc12	8.99

tested on: Candida albicans; details: 32 ug/mL

Compound	Inhibition [%]
C#CCNc1nc(NC2CCN(Cc3ccccc3)CC2)c(C#N)cc1C#N.Cl	1.54
C#CCn1c(N)c(C#N)c2cc(O)ccc21	1.41
COc1ccc2cc(C=O)c(Cl)nc2c1	6.08
COc1cc(C2C(C#N)=C(N)Oc3ccc4ccccc4c32)ccc1O (configuration not stated)	0.23
CCOC(=O)C1=C(C)OC(N)=C(C#N)C1c1ccccc1OC (configuration not stated)	23.3
COc1ccc(C=C2N=C(c3ccccc3)OC2=O)cc1	0.77
Cl.ClCCCCCN1CCCCC1	2.45
CNC(=O)c1cc2cc(OC)ccc2[nH]1	-0.84
CCOC(=O)c1c(C)nc(NC2CCN(Cc3ccccc3)CC2)c(C#N)c1-c1ccccc1	3.26
NNC(=O)c1c[nH]c2ccc(OCc3ccccc3)cc12	1.23
CN(C)c1nc(N)c(C#N)cc1C#N	0.31
CCOC(=O)c1c(C)[nH]c(=O)c(C#N)c1-c1ccccc1	2.08
N#Cc1c(Cl)nc(Sc2ccccc2)c(C#N)c1-c1ccccc1	2.71
CCOC(=O)c1c(C)nc(/N=N/c2nc(C)c(C(=O)OCC)c(-c3ccccc3)c2C#N)c(C#N)c1-c1ccccc1	-1.11
Cn1ccnc1C1C2=C(CC(C)(C)CC2=O)Oc2nc3c(c(N)c21)CCC3 (configuration not stated)	-1.44
CCOC(=O)C1=C(C)NC(N)=C(C#N)C1c1ccc(OC)cc1 (configuration not stated)	5.45
CCOC(=O)c1c(C)nc2nc3c(c(N)c2c1-c1ccccc1OC)CCCCC3	-0.21
CC(=O)Oc1ccc(C=C2N=C(c3ccccc3)OC2=O)cc1	-0.21
Cl.Cl.Cn1c(CNc2ccccc2)cc2cc(OCCCC3CCN(Cc4ccccc4)CC3)ccc21	1.7
O=C(O)n1ccc2ccccc21	4.1

Compound	Inhibition [%]
Cc1ccc(/C=C(\C#N)C(=O)c2ccccc2)cc1	1.76
O=C(N/N=C/c1cccc(Cl)c1)c1cc2ccccc2[nH]1	-0.35
C#CCNc1nc(N)c(C#N)cc1C#N	2.29
O=C(N/N=C/c1c[nH]c2ccccc12)c1ccc(Cl)cc1	0.77
COc1cc(C2C(C#N)=C(N)Oc3c2ccc2ccccc32)ccc1O (configuration not stated)	22.7
N#Cc1cc(C#N)c(NCCC2CCN(Cc3ccccc3)CC2)nc1N	0.11
C#CCNc1nc(NC2CCN(Cc3ccccc3)CC2)c(C#N)c(-c2ccccc2)c1C#N	5.21
Cn1c(C(=O)O)cc2ccccc21	24.1
O=C1C=C(Nc2ccccc2)C(=O)N1c1ccccc1	-0.48
O=Cc1c(-c2ccc(Br)cc2)nc2ccccn12	0.21
CC(=O)Oc1ccc(C=C2N=C(C)OC2=O)cc1	-1
Cl.N#Cc1c(Cl)nc(N)nc1NCCO	1.9
Cc1nc2c3cnn(-c4ccccc4)c3ncn2n1	0.21
CCOC(=O)C1=C(C)NC(N)=C(C#N)C1c1ccc([N+](=O)[O-])cc1 (configuration not stated)	2.04
C=C1CN(C)c2c(C#N)cc(C#N)c(=S)n21	4.91
C#CCN(C)c1nc(Cl)c(C#N)c(-c2ccccc2)c1C#N	11.2
CSC1=NC2(CC2c2ccccc2)C(=O)N1 (configuration not stated)	-0.24
C#CCN(C)Cc1cc2cc(OCc3ccccc3)ccc2n1C.O=C(O)C(=O)O	2.13
O=C1NC(=S)N/C1=C\c1ccccc1	0.81
O=C(COc1ccc2ccccc2c1)N/N=C/c1c[nH]c2ccccc12	0.9
